Only some compounds are listed: those with a hit (about 3.7% of all), similar ones and a draw of the others.
D3 antag – D3 dopamine receptor (human) antagonism; D3R cells, DiscoveRx beta-arrestin luminescence, antagonist mode; stronger effect = lower value; max response, negative = inhibition, %; actives 2.5% (n = 360,000); AID 652054; in the data active means max response below about -50%; inconclusive means no clear call, values can overlap the other calls; further: on the % scale 0 is the no-effect control and ±100 the full control effect
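Cells plated overnight at 1500 cells/well, then exposed to library compounds with dopamine controls for 90 minutes at 37 degrees C. DiscoveRx reagent added for 30–60 minutes at room temperature; luminescence read, quantitative HTS format.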
B2AR arrestin – beta2AR (human) beta-arrestin recruitment activity | beta-arrestin recruitment to beta2AR, cell-based reporter | Potency, µM (titrated, usually from 46.1 µM), without a hit: at the highest dose activation, hits mostly activators | actives 0.02% (n = 330,000) | AID 492947;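 further: potency means the concentration at half of the fitted maximal effect; 0% = DMSO controls and full agonism = EC100 isoproterenol or metaproterenol; nearly all actives have a fitted effect of over 65% in size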
DRD3 agonist – D3 dopamine receptor (human) agonism; AID 652048; actives 0.58% (n = 410,000); D3R DiscoveRx beta-arrestin cells, luminescence, 90 min; max activation, %; P35462; in the data active means max activation above about 30%; further: 0% is about no effect
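Agonist-mode cell screen: cells plated at 1500/well and incubated overnight at 37 °C, then exposed to library compounds for 90 min at 37 °C. Detection reagent was added for 30–60 min at room temperature, and luminescence was read.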
BRCA1 expr act – activators of BRCA1 expression. AID 624202. MCF7-BRCA1-FFLuc reporter, luminescence, 48 h; response scale: scaled: vehicle 0%, 10 µM genistein 100%. actives 1.1% (n = 380,000). Potency, µM (titrated, usually from 46.1 µM), for inactives: at the highest dose activation, most hits filed as activators; further: potency means the concentration at half of the fitted maximal effect; nearly all actives have a fitted effect of over 80% in size
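Cells: MCF7-BRCA1-FFLuc, 2000/well. Exposure: 48 h, 37 °C, 5% CO2. Read: luminescence, 15 min post-substrate. Controls: genistein 10 microM (maximal activation), DMSO (neutral).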
PTHR1 ag – PTHR1 (human) receptor agonism; Q03431; HEK293 GP2 PTHR1 cells, GloSensor cAMP luminescence, 1 h; Potency, µM (doses to about 115 µM), without a hit: at the top dose activation, actives largely listed as activators; actives 0.075% (n = 410,000); further: potency means the concentration at half of the fitted maximal effect; nearly all actives have a fitted effect of over 55% in size
Target sequence (Q03431 whole entry, looked up): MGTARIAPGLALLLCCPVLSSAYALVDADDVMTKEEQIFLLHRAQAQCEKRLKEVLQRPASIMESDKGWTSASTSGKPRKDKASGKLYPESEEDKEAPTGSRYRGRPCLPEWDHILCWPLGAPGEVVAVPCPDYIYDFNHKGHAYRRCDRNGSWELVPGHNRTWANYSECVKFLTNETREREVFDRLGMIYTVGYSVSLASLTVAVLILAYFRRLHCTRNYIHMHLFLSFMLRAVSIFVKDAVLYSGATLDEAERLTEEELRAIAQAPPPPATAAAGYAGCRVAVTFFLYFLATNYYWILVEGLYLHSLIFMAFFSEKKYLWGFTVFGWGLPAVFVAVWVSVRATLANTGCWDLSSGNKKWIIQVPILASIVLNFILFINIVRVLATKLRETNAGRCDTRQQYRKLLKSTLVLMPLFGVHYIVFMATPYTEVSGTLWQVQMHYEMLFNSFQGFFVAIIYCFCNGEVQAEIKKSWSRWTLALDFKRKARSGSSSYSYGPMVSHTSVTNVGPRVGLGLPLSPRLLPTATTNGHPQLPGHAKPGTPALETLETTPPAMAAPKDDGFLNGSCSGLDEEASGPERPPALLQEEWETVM
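HEK-293-derived GP2 cells expressing PTHR1 and a GloSensor cAMP reporter, 3,000/well, plated overnight, given luciferin plus IBMX (each 0.5 mM as added) for 1 h at 37 °C, then compound for 1 h at 37 °C. Luminescence was read after 15 min at room temperature.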
RGS4 inhibitor – human RGS4 inhibition. P49798. Transcreener GDP fluorescence polarization, RGS4-accelerated GTP hydrolysis. Potency, µM (series often up to 114 µM), for inactives: top-dose activity change, negative = inhibition, actives largely listed as inhibitors. actives 0.039% (n = 390,000); further: potency means the concentration at half of the fitted maximal effect; on the % scale 0 is the no-effect control and ±100 the full control effect; nearly all actives have a fitted effect of over 75% in size
Target sequence (P49798 whole entry, looked up): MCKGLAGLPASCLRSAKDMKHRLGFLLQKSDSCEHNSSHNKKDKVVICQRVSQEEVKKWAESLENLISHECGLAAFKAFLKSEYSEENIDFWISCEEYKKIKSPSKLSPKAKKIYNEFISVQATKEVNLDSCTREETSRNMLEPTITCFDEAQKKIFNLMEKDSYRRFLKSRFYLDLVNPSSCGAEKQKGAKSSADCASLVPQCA
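MLSMR compounds (23 nl, pin-transferred) preincubated 10 min at room temperature with a 500nM (2x) first reagent, then RGS4 at 900nM (2x) plus Transcreener GDP mix added; fluorescence polarization (620/688 nm) read before and after 90 min at 30 °C.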
Numbers without * were called inactive; i = inactive; ? = inconclusive; . = not tested or not shown; [ ] = dose if it differs, or a comment. Unless noted, the call rests on the fitted dose curve; in most records, active means well fitted curve in the direction sought with a large enough effect; inconclusive means small, poorly fitted or top-dose-only effect, or another doubt; inactive means no such curve, though single readings can be large; an effect the other way counts as inactive or inconclusive.

SMILES | D3 antag | B2AR arrestin | DRD3 agonist | BRCA1 expr act | PTHR1 ag | RGS4 inhibitor
COc1ccc(NC(=O)CCCC(=O)c2ccccc2)cc1OC | -17.8 | 0.4% | -1.4 | -2.1% | i | 4.4%
COc1ccc(OC)c(NC(=O)N(C)CCc2c(C)nn(C)c2C)c1 | . | . | 7.4 | 11.0% | -0.3% | 6.3%
O=C1Nc2ccccc2/C1=N/N=C/c1cccc(O)c1 | -8.7 | -0.2% | 5.5 | -54.6% | -16.1% | -0.6%
COC(=O)Cn1c(=NC(=O)c2cccc(OC)c2)sc2cc(OC)ccc21 | 38.2 | 0.0% | -0.7 | 10µM* | i | 3.2%
CCOC(=O)c1nn(-c2ccc3ccccc3c2)cc1O | -14.1 | 0.3% | -21.0 | 2.82µM* | -72.7% | 16.5%
FC(F)(F)c1cnc(Oc2ccc(-c3nnco3)cc2)c(Cl)c1 | 23.8 | -0.4% | 3.0 | 8.1% | -17.8% | -9.4%
CN(C)CCCCOc1ccccc1-c1ccccc1 | -76.8* | 0.2% | -53.2 | -0.9% | -5.3%[57.5 µM] | 28.9%
Cc1ccc(NC(=S)N(CCCN2CCCC(C)C2)Cc2ccco2)cc1C (stereo not drawn) | -91.9* | 0.0% | -23.5 | -1.6% | i | -13.3%
Cc1cc(NS(=O)(=O)c2ccc(NC(=O)C(F)(F)F)cc2)nc(C)n1 | -8.8 | 0.3% | 30.4* | 1.7% | -21.6% | 8.7%
CCCCn1c(SCC(=O)Nc2nnc(C(C)C)s2)nc2c1c(=O)n(C)c(=O)n2C | 3.8 | -0.2% | 40.9* | -66.1% | i | -12.9%
Cn1c(N)c(C(=O)Nc2cccc(Cl)c2)c(=O)n(C)c1=O | 20.2 | 0.0% | 2.6 | -26.4% | -16.2% | 5.0%
NS(=O)(=O)c1ccc(N=Nc2ccc(O)c3ncccc23)cc1 | ? | -0.1% | 3.5 | -94.9% | -15.8% | -52.8%
O=C1C(=O)N(C2CCN(C(=O)c3ccccc3Cl)CC2)CCN1Cc1ccc(F)cc1 | . | . | 1.3 | . | i | -1.7%
Cc1cccc(NC(=O)Cn2nnc(C(=O)NCc3cccs3)c2N)c1 | . | . | 6.9 | 10.3% | i | -11.4%
CCC1CCc2sc(C(=O)NC3CCN(Cc4ccccc4)CC3)cc2C1 (stereo not drawn) | -72.0* | -0.6% | -32.0 | -38.5% | -14.2% | -19.1%
COc1cccc(N2CCN(c3ncnc4c3cnn4-c3ccc(C)cc3C)CC2)c1 | -16.0 | -0.7% | 38.8* | -86.8% | -25.3% | -9.1%
CC(C)c1ccc(-n2cnn(-c3ncccc3[N+](=O)[O-])c2=O)cc1 | -83.2* | 0.2% | -20.2 | ? | -37.3% | -1.4%
COc1ccc2ccccc2c1/C=N/NC(=O)c1ccc([N+](=O)[O-])cc1 | -97.1* | 0.5% | -33.9 | 3.8% | i | -4.9%
Cc1nnc(Sc2nc3ccccc3o2)c2ccccc12 | -68.5* | -0.1% | -4.7 | -46.5% | -31.7% | ?
O=C(N/N=C/c1ccc(O)cc1O)c1ccc(NC(=O)C2CCCCC2)cc1 | 4.7 | -0.2% | -1.4 | -72.3% | -13.1% | 9.5%
O=C(COc1cc(F)ccc1[N+](=O)[O-])Nc1ccc2c(c1)OCO2 | 0.1 | -0.1% | 0.1 | 3.55µM* | i | 0.9%
O=C(c1ccc(Cl)cc1)N1CCN(c2cccc3[nH]ccc23)CC1 | 4.5 | 0.0% | 2.6 | -23.2% | -11.8% | -10.9%
O=C(CNC(=O)c1ccco1)OCC(=O)c1ccc([N+](=O)[O-])cc1 | -1.6 | 3.1% | 32.3* | 0.7% | -19.0% | -27.1%
COCCn1c(C)cc(C(=O)COC(=O)c2ccc(S(=O)(=O)N(C)C)cc2)c1C | 5.4 | -0.5% | 4.1 | 0.9% | -8.5% | -11.7%
COc1cccc(CN2CCN(c3nc4nonc4nc3N3CCCCC3)CC2=O)c1 | 0.0 | 5.3% | -2.5 | 0.4% | i | -16.3%
SMILES | D3 antag | B2AR arrestin | DRD3 agonist | BRCA1 expr act | PTHR1 ag | RGS4 inhibitor
COc1ccc(Cc2nc3ccc(C(=O)N4CCCC4)cc3o2)cc1OC | 9.5 | -1.0% | 18.9 | -14.2% | -22.4% | -0.9%
COc1ccccc1N1CCN(C2CCN(S(=O)(=O)c3ccc(C)cc3)CC2)CC1 | -70.2* | -0.8% | -38.9 | -14.5% | -63.8% | 15.7%
CCCCCC(=O)N(O)C1CC(=O)N(c2ccccc2)C1=O (stereo not drawn) | -85.9* | 0.0% | -3.6 | -33.4% | i | ?
CN(C)c1cccc(-c2cc(Nc3ccc(C(C)(C)C)cc3)ncn2)c1 | -54.6* | . | 2.0 | ? | -42.0% | .
FC(F)(F)c1ccccc1Cc1c(-c2ccc(Cl)cc2)nc2ccc(Cl)cn12 | 25.7 | . | 2.8 | 43.8% | i | .
Cc1ccc(S(=O)(=O)N2CCN(CCNC(=O)C(=O)Nc3ccc(F)cc3)CC2)cc1 | 18.0 | -0.1% | 31.7* | -18.2% | -19.1% | -25.7%
Cc1cccc(N2CCN(C(=O)CC(NC(=O)c3ccccc3)c3ccccc3)CC2C)c1 (stereo not drawn) | -16.5 | -1.3% | 5.2 | -22.9% | -7.4% | -9.1%
Cc1ccc(CNC(=O)C2CCN(S(=O)(=O)N3CCOCC3)CC2)cc1 | 6.9 | 0.1% | 40.3* | 15.5% | -10.7%[57.5 µM] | 3.6%
Cc1nn(-c2ccccc2)c(Cl)c1/C=N/NC(=O)c1ccn[nH]1 | -2.4 | 0.5% | 9.0 | ? | i | -13.4%
Nc1nc2c(ncn2[C@@H]2O[C@H](CNC(=O)[C@H](N)Cc3cncn3COCc3ccccc3)[C@@H](O)[C@H]2O)c(=O)[nH]1 | 10.0 | . | 13.6 | 6.7% | -12.4% | .
Nc1nc(-c2ccccc2)c(N=Nc2cccc3ccccc23)s1 | ? | -1.1% | -9.0 | -89.7% | i | 0.4%
COc1cccc(/C=N/NC(=S)Nc2cccc(S(=O)(=O)N(C)C)c2)c1 | 2.9 | 17.8µM* | 1.2 | 0.7% | -23.8% | ?
CC1CCN(CCCOc2ccc(Cl)cc2Br)CC1 | -89.3* | 0.1% | -23.1 | 71.5% | -18.2% | -10.0%
O=C(CCSc1ccccc1)Nc1nc2c(s1)CCCC2 | 14.2 | -0.2% | 4.7 | 11.2µM* | -4.4%[57.5 µM] | 0.5%
COc1cc2c(cc1OC)CN(Cc1ccc(C)cc1)CC2 | -80.0* | 0.0% | -10.4 | -16.2% | i | 6.5%
O=C(COc1ccccc1[N+](=O)[O-])Nc1ccc2c(c1)OCO2 | -4.4 | -0.2% | -0.8 | 10µM* | -79.1% | -18.5%
Cc1ccccc1/C=C/C(=O)c1ccc([N+](=O)[O-])o1 | -58.1* | -0.1% | -18.5 | -39.0% | -45.4% | ?
COc1cccc(NC(=O)C2(C)CCN2CCc2ccccc2)c1 (stereo not drawn) | -5.0 | . | -7.1 | -2.2% | -12.6% | .
Cn1c(=O)[nH]c2cc(-c3noc(-c4ccc(Br)cc4)n3)ccc21 | . | . | -0.5 | 23.3% | -56.2% | 5.1%
O=C(N/N=C/c1ccc([N+](=O)[O-])o1)C(=O)Nc1ccc(C(=O)O)cc1 | 2.2 | 7.7% | 3.2 | 1.9% | i | 12.6%
Cc1ccc(C2(C)NC(=O)N(CC(=O)Nc3ccccc3N3CCCC3)C2=O)cc1 (stereo not drawn) | -1.3 | 3.8% | 1.5 | -3.3% | i | 5.9%
Cc1ccc(CNC(=O)C2CCN(S(=O)(=O)N3CCCC3)CC2)cc1 | 1.3 | 0.3% | 7.8 | 0.3% | i | 12.3%
COc1ccccc1Nc1ccc(Nc2ccccc2OC)nn1 | 3.5 | -0.6% | -1.4 | 5.01µM* | -34.3% | 14.6%

Screens: PubChem, National Center for Advancing Translational Sciences (NCATS)
